# Assay results published in PubChem BioAssay (EPA / NIEHS).
# Where “and” joins values, the source holds several entries; their conditions need not be identical. Equal entries are not always repeated. Records with an inconclusive call do not appear. A structure can be active in one record and inactive in another. Calls of active or inactive are those of the source. Rule for the calls, unless noted: active = hit-call score of the fitted dose curve at least 0.9, where 1 is the maximum; inactive = score below 0.9.
# Legend:
# [1] = molecular target: human CYP2A6, CYP2A6 (gene 1548) (UniProt P11509); experiment: NVS_ADME_hCYP2A6: NovaScreen (NVS) CYP450-related Enzyme Activity (ADME) Assay for human CYP2A6 (AID 2283099; active = hit-call score of the fitted dose curve at least 0.9, where 1 is the maximum)
# Chain of human CYP2A6, CYP2A6 (gene 1548) (P11509 whole entry, looked up): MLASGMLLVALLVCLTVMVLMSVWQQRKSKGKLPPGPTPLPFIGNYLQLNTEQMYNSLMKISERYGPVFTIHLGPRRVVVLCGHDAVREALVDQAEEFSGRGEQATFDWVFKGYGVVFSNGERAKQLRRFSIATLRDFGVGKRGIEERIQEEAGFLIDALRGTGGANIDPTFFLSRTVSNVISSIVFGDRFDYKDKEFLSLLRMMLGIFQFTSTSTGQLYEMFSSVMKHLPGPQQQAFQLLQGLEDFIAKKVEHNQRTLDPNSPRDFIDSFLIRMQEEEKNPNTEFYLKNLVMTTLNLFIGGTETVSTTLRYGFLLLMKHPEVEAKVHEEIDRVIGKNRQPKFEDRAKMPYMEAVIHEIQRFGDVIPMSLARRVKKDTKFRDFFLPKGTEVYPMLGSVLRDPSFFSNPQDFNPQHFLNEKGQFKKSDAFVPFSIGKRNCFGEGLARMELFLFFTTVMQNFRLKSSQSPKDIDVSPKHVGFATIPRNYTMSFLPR
# How it was run: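 Insect-cell-expressed human CYP2A6 enzyme activity measured by fluorescence intensity 0.5 hour post-dosing. Compounds screened at 10 uM in duplicate, then hits tested singly in concentration series (max 20 uM); acetonitrile baseline.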
# [2] = read-out: Monocyte Chemoattractant Protein-1 (MCP1), CCL2 (gene 6347); experiment: BSK_SAg_MCP1: BioMAP Diversity Plus: SAg Assay for Monocyte Chemoattractant Protein-1 (MCP1) Biomarker Activity (AID 2283090); conditions: primary human HUVEC with PBMC; actives raise or lower the signal
# How it was run: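 MCP-1 levels in the endothelial–PBMC SAg co-culture were quantified by ELISA at 24 h post-dosing; both increases and decreases versus DMSO scored. Cytotoxicity monitored by SRB total protein in parallel cultures.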
# [3] = read-out: E-selectin (Homo sapiens) (UniProt P16581); experiment: BSK_SAg_Eselectin: BioMAP Diversity Plus: SAg Assay for Eselectin Biomarker Activity (AID 2283091); conditions: primary human HUVEC with PBMC; actives raise or lower the signal
# How it was run: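 E-selectin ELISA readout at 24 h post-dosing in human umbilical vein endothelial cell/PBMC co-culture; gain or loss of signal fitted relative to DMSO baseline.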
# [4] = read-out: Monokine induced gamma interferon (MIG), CXCL9 (gene 4283); experiment: BSK_SAg_MIG: BioMAP Diversity Plus: SAg Assay for Monokine induced gamma interferon (MIG) Biomarker Activity (AID 2283092); conditions: primary human HUVEC with PBMC; actives raise or lower the signal
# How it was run: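 Endothelial cells and PBMC were co-cultured, exposed to test chemicals, and sampled 24 h later. MIG was measured by ELISA, and responses were fitted in both directions relative to DMSO.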
# [5] = BSK_SAg_PBMCCytotoxicity: PBMC Cytotoxicity Assessment in the BioMAP Diversity Plus: SAg Assay (AID 2283093); conditions: primary human HUVEC with PBMC;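 note: PBMC viability measured as Alamar Blue reduction fluorescence at 546/580 nm; fitted both ways against DMSO so a hit may be loss or gain of signal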;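 for AC50: PBMC superantigen activated with SEB plus TSST-1 one hour after compound addition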
# How it was run: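 HUVEC/PBMC co-culture; PBMC exposed to chemical 1 h before SEB and TSST-1 activation (20 ng/mL each), incubated 90 h, then Alamar Blue 6 h, fluorescence 546/580 nm. Bidirectional fit versus DMSO baseline.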
# [6] = read-out: Interleukin-8 (IL8), CXCL8 (gene 3576); experiment: BSK_SAg_IL8: BioMAP Diversity Plus: SAg Assay for Interleukin-8 (IL8) Biomarker Activity (AID 2283094); conditions: primary human HUVEC with PBMC; actives raise or lower the signal
# How it was run: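 In this co-culture of human umbilical vein endothelium with peripheral blood mononuclear cells, IL-8 is assayed by ELISA at 24 h. DMSO serves as baseline for bidirectional curve fitting.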
# [7] = BSK_SAg_Proliferation: Cell Proliferation Assessment in the BioMAP Diversity Plus: SAg Assay (AID 2283095); conditions: primary human HUVEC with PBMC;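 note: relative cell number as total protein by SRB absorbance in sub-confluent culture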
# How it was run: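 Readout is SRB-stained protein (560 nm) in a primary human HUVEC and PBMC co-culture; sub-confluent cultures are read at 96 h. Activity is fitted bidirectionally using DMSO as baseline.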
# [8] = BSK_SAg_SRB: Viability Assessment in the BioMAP Diversity Plus: SAg Assay (AID 2283096); conditions: primary human HUVEC with PBMC;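 note: cells read one day after compound addition; hits may be either gain or loss of signal compared with DMSO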
# How it was run: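 Human umbilical vein endothelial cells co-cultured with PBMC, read 24 h after compound dosing. Total protein measured by sulforhodamine B staining (0.1% SRB after 10% TCA fixation, absorbance 560 nm); bidirectional fit versus DMSO baseline.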
# [9] = molecular target: human CYP19A1, CYP19A1 (gene 1588) (UniProt P11511); experiment: NVS_ADME_hCYP19A1: NovaScreen (NVS) CYP450-related Enzyme Activity (ADME) Assay for human CYP19A1 (AID 2283098; active = hit-call score of the fitted dose curve at least 0.9, where 1 is the maximum;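 for AC50: potency for inhibitors seen as loss of fluorescent enzyme signal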)
# Chain of human CYP19A1, CYP19A1 (gene 1588) (P11511 whole entry, looked up): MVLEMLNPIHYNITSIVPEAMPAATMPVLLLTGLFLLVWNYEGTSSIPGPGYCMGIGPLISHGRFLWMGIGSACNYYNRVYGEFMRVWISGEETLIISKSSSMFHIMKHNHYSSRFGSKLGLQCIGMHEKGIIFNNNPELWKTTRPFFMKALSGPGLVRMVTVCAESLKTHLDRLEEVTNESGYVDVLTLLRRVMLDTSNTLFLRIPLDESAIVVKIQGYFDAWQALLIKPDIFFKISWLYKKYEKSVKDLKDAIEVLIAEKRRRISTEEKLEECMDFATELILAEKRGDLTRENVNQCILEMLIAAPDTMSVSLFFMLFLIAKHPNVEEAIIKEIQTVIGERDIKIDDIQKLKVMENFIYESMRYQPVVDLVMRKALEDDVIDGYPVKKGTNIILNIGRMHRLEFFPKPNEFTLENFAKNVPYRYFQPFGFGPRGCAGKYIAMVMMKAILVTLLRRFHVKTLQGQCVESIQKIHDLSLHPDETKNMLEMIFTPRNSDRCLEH
# How it was run: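 Recombinant enzyme in a cell-free format, read 0.5 h after dosing by fluorescence from a fluorogenic substrate. Loss of signal was fitted against acetonitrile as baseline. Primary screen in duplicate at 10 uM, actives then tested in concentration series.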
# [10] = molecular target: human CYP1A1, CYP1A1 (gene 1543) (UniProt P04798); experiment: NVS_ADME_hCYP1A1: NovaScreen (NVS) CYP450-related Enzyme Activity (ADME) Assay for human CYP1A1 (AID 2283100; active = hit-call score of the fitted dose curve at least 0.9, where 1 is the maximum)
# Chain of human CYP1A1, CYP1A1 (gene 1543) (P04798 whole entry, looked up): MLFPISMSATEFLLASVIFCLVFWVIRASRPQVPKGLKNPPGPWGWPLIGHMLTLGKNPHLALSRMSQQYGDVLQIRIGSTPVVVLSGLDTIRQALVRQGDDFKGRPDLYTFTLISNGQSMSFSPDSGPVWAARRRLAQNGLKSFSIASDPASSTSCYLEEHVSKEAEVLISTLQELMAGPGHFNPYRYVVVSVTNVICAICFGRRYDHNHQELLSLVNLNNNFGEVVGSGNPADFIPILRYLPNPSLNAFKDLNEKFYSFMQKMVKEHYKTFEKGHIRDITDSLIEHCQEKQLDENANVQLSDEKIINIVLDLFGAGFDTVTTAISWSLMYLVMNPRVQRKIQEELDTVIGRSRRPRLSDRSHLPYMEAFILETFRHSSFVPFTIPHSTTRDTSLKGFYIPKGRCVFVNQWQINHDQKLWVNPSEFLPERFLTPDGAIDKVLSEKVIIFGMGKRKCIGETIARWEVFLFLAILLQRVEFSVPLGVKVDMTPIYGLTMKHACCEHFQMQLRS
# How it was run: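 Read-out: fluorescence intensity from enzymatic turnover of substrate by recombinant CYP1A1, loss of signal indicating inhibition. Incubation 1 h post-dose. Primary single-point 10 uM in duplicate; actives rerun singly with top concentration 20 uM.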
# Chain of E-selectin (Homo sapiens) (P16581 whole entry, looked up): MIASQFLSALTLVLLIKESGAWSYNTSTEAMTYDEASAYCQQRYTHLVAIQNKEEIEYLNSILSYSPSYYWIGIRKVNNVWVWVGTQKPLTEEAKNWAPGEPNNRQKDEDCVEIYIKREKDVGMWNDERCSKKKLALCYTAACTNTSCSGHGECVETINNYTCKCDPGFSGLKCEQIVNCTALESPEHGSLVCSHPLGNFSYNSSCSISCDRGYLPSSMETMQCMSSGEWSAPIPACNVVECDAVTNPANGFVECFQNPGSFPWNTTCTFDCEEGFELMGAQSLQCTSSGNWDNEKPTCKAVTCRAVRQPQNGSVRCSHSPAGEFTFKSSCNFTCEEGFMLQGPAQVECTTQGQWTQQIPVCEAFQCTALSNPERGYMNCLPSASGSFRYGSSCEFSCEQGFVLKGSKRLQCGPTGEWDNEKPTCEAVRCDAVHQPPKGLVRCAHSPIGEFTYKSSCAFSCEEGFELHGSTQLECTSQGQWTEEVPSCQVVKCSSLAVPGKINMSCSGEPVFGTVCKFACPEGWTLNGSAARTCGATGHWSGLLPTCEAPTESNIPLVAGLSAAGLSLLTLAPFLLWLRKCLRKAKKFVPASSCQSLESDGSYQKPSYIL
smiles,measurement,setting,value
Oc1c(Cl)c(Cl)c(Cl)c(Cl)c1Cl,outcome,[1],inactive
COc1ccc(O)c(C(C)(C)C)c1,outcome,[1],inactive
O=S(=O)(O)C(F)(F)C(F)(F)C(F)(F)C(F)(F)C(F)(F)C(F)(F)F,outcome,[2],inactive
same,outcome,[3],inactive
same,outcome,[4],inactive
same,outcome,[5],inactive
same,outcome,[6],inactive
same,outcome,[7],inactive
same,outcome,[8],inactive
same,outcome,[9],inactive
CCCCCCCCCc1ccc(O)cc1,AC50,[2],29.8 µM (active)
same,AC50,[3],20 µM (active)
same,AC50,[4],33.7 µM (active)
same,AC50,[5],16.2 µM (active)
same,AC50,[6],20.2 µM (active)
same,AC50,[7],14.3 µM (active)
same,AC50,[8],23.8 µM (active)
CCNc1nc(NC(C)C)nc(SC)n1,outcome,[2],inactive
same,outcome,[3],inactive
same,outcome,[4],inactive
same,outcome,[5],inactive
same,outcome,[6],inactive
same,outcome,[7],inactive
same,outcome,[8],inactive
Oc1ccc(C(c2ccc(O)cc2)(C(F)(F)F)C(F)(F)F)cc1,AC50,[2],26.5 µM (active)
same,AC50,[3],19.8 µM (active)
same,AC50,[4],32.4 µM (active)
same,AC50,[5],20.7 µM (active)
same,AC50,[6],18.1 µM (active)
same,AC50,[8],22.6 µM (active)
same,AC50,[9],7.19 µM (active)
Nc1ccc(-c2ccc(N)cc2)cc1,outcome,[2],inactive
same,outcome,[3],inactive
same,outcome,[4],inactive
same,outcome,[5],inactive
same,outcome,[6],inactive
same,outcome,[7],inactive
same,outcome,[8],inactive
same,AC50,[10],3.1 µM (active)
Cc1ccccc1O,outcome,[2],inactive
same,outcome,[3],inactive
same,outcome,[4],inactive
same,outcome,[5],inactive
same,outcome,[6],inactive
same,outcome,[7],inactive
same,outcome,[8],inactive
ClC(Cl)=C(c1ccc(Cl)cc1)c1ccc(Cl)cc1,AC50,[2],39.2 µM (active)
same,AC50,[3],32.2 µM (active)
same,AC50,[4],36 µM (active)
same,AC50,[5],15.4 µM (active)
same,AC50,[6],34.6 µM (active)
same,AC50,[7],18.4 µM (active)
same,AC50,[8],32 µM (active)
Nn1cnnc1,outcome,[2],inactive
same,outcome,[3],inactive
same,outcome,[4],inactive
same,outcome,[5],inactive
same,outcome,[6],inactive
same,outcome,[7],inactive
same,outcome,[8],inactive
CCC(C)(CC)c1cc(NC(=O)c2c(OC)cccc2OC)on1,outcome,[2],inactive
same,outcome,[3],inactive
same,outcome,[4],inactive
same,outcome,[5],inactive
same,outcome,[6],inactive
same,outcome,[7],inactive
same,outcome,[8],inactive
CCOP(=S)(OCC)SCSC(C)(C)C,outcome,[2],inactive
same,AC50,[3],39 µM (active)
same,outcome,[4],inactive
same,AC50,[5],31.1 µM (active)
same,outcome,[6],inactive
same,AC50,[7],28.8 µM (active)
same,outcome,[8],inactive
C=CC(N)=O,outcome,[2],inactive
same,outcome,[3],inactive
same,outcome,[4],inactive
same,outcome,[5],inactive
same,outcome,[6],inactive
same,outcome,[7],inactive
same,outcome,[8],inactive
O=C(O)C(F)(F)C(F)(F)C(F)(F)C(F)(F)C(F)(F)F,outcome,[2],inactive
same,outcome,[3],inactive
same,outcome,[4],inactive
same,outcome,[5],inactive
same,outcome,[6],inactive
same,outcome,[7],inactive
same,outcome,[8],inactive
ClC1=C(Cl)[C@]2(Cl)[C@@H]3[C@@H](Cl)[C@H]4O[C@H]4[C@@H]3C1(Cl)C2(Cl)Cl,outcome,[2],inactive
same,AC50,[3],9.42 µM (active)
same,outcome,[4],inactive
same,outcome,[5],inactive
same,outcome,[6],inactive
same,AC50,[7],14.7 µM (active)
same,AC50,[8],10.6 µM (active)
same,outcome,[9],inactive
COS(=O)(=O)OC,outcome,[2],inactive
same,outcome,[3],inactive
same,outcome,[4],inactive
same,outcome,[5],inactive
same,outcome,[6],inactive
same,outcome,[7],inactive
same,outcome,[8],inactive
CC(C)(O)C(=O)Nc1ccc([N+](=O)[O-])c(C(F)(F)F)c1,outcome,[2],inactive
same,outcome,[4],inactive
same,outcome,[5],inactive
same,outcome,[6],inactive
same,outcome,[7],inactive
same,outcome,[8],inactive
same,AC50,[9],6.99 µM (active) and 5.59 µM (active)
same,outcome,[9],inactive
Cc1cc(-c2ccc(N)c(C)c2)ccc1N,outcome,[2],inactive
same,outcome,[3],inactive
same,outcome,[4],inactive
same,outcome,[5],inactive
same,outcome,[6],inactive
same,AC50,[7],11.8 µM (active)
same,outcome,[8],inactive
same,outcome,[9],inactive
NS(=O)(=O)C(F)(F)C(F)(F)C(F)(F)C(F)(F)C(F)(F)C(F)(F)C(F)(F)C(F)(F)F,AC50,[2],31.2 µM (active) and 54.2 µM (active) and 54.5 µM (active)
same,AC50,[3],20 µM (active) and 45.5 µM (active) and 49 µM (active)
same,AC50,[4],34.6 µM (active) and 51.3 µM (active) and 56.3 µM (active)
same,AC50,[5],33.6 µM (active) and 48 µM (active) and 55.1 µM (active)
same,AC50,[6],31.8 µM (active) and 43.3 µM (active) and 44.3 µM (active)
same,AC50,[7],32.2 µM (active) and 43.5 µM (active) and 51.1 µM (active)
same,AC50,[8],27.6 µM (active) and 47.4 µM (active) and 44.9 µM (active)
